# Source: PubChem BioAssay AID624483 (NMMLSC, 2012)
# In all, about 360,000 compounds went through this assay and about 11,000 (3.1%) were called active. Roughly 2% stayed inconclusive and do not appear here. Rule as the data show it: active = fluorescence intensity above about 16000; inconclusive = no clear call, values can overlap the other calls; inactive = below that. Shown is part of a subset that was picked to be rich in actives.
# Experiment: compound fluorescence in toxin protease inhibitor counterscreen, primary screen, artefact control for toxin protease inhibitor project, biochemical, multiplex microsphere, HTS (AID 624483)
# Details: compound autofluorescence counterscreen, microsphere flow cytometry; active compounds read high
row,Structure (SMILES),fluorescence intensity
1,Cc1ccc(N=Cc2c(O)n(-c3nccs3)c(=O)c3ccccc23)c(C)c1,2410 (inactive)
2,Cc1ccc2nc(-c3ccc(NC(=O)c4cccnc4)cc3)oc2c1,4480 (inactive)
3,O=c1[nH]c(=O)n(CCc2ccc(F)cc2)c(O)c1/C=N/N1CCCCC1,3680 (inactive)
4,CC(C)CCn1c(CN(C)Cc2ccccc2)nc2c1c(=O)n(C)c(=O)n2C,21400 (active)
5,Cc1ccc(C(=O)NC2CCN(C(=O)N3CCOCC3)CC2)cc1,9950 (inactive)
6,CCOC(=O)C1(S(=O)(=O)c2ccccc2)CCN(Cc2ccccc2)CC1,25000 (active)
7,COc1ccccc1C(=O)c1ccccc1C(=O)c1ccccc1,4030 (inactive)
8,Cc1nn(CC2CC2)c(=O)n1N(C)c1ncc(C(F)(F)F)cc1Cl,4280 (inactive)
9,CC1(C)C(C=C(Cl)Cl)C1C(=O)NC(O)C(=O)c1ccccc1 (stereo unspecified),3770 (inactive)
10,CCCCc1ccc(S(=O)(=O)NC(=O)C2(C)CCN2C(=O)c2c(C)noc2C)cc1 (stereo unspecified),2860 (inactive)
11,COc1ccc(S(=O)(=O)NCCCCOc2ccc(Cl)cc2)cc1,3450 (inactive)
12,CC1CCCCC1NC(=O)CCS(=O)(=O)c1cccc2nonc12 (stereo unspecified),4530 (inactive)
13,Cc1ccc(C(O)c2ncc(-c3ccccc3F)[nH]2)cc1F (stereo unspecified),3620 (inactive)
14,C[C@H]1Cn2cnc(C(=O)N[C@@H](Cc3c[nH]c4ccccc34)C(=O)OC(C)(C)C)c2C(=O)N1,3860 (inactive)
15,COc1c(C)cc(C(O)c2ncc(-c3cccc(C(F)(F)F)c3)[nH]2)cc1C (stereo unspecified),2880 (inactive)
16,CC1(C(=O)NCc2ccc3c(c2)OCO3)CCN1C(=O)Cc1cccs1 (stereo unspecified),3670 (inactive)
17,O=C(CN1CCN(Cc2ccccc2)CC1)NC(c1ccccc1)c1ccccc1,4580 (inactive)
18,CCCNC(=O)c1cc(C2CCCN(C(=O)c3ccc4c(c3)CCO4)C2)on1 (stereo unspecified),3960 (inactive)
19,O=S(=O)(NCc1ccccn1)c1ccc(Br)s1,18000 (active)
20,COc1ccc(S(=O)(=O)N2CCCC(C(=O)Nc3ccc(NC(=O)c4ccccn4)cc3)C2)cc1 (stereo unspecified),22100 (active)
21,Cc1ccccc1C1CC(c2cccs2)=NN1S(C)(=O)=O (stereo unspecified),6430 (inactive)
22,CCOC(=O)c1[nH]c(C)c(C(=O)OCC(=O)N2c3ccccc3CC2C)c1C (stereo unspecified),19700 (active)
23,Cc1cc(C)c2cc(CN(Cc3nnnn3Cc3ccc(F)cc3)C3CCCC3)c(=O)[nH]c2c1,22000 (active)

row,Structure (SMILES),fluorescence intensity
1,CC(C)(C)NC(=O)NC(=O)COC(=O)Cc1c(F)cccc1Cl,4470 (inactive)
2,Cc1occc1C(=O)NNC(=S)NCC(C)C,16400 (active)
3,CC(Oc1ccc2c(-c3ccccc3)cc(=O)oc2c1)C(=O)NC(Cc1c[nH]c2ccccc12)C(=O)O (stereo unspecified),3610 (inactive)
4,COc1cccc(-n2c(=S)sc3c(=O)n(-c4ccccc4C)c(SCC(=O)O)nc32)c1,3210 (inactive)
5,OC(c1ccccc1)(c1ccccc1)C1CCN(CCCOc2ccccc2)CC1,6640 (inactive)
6,CCCNC(=O)CN(Cc1ccccc1F)S(=O)(=O)c1ccc(C)cc1,21400 (active)
7,O=C(CN1C(=O)NC2(CCCCCC2)C1=O)Nc1ccc([N+](=O)[O-])cc1,3160 (inactive)
8,COc1ccc(C2/C=C\CN(S(=O)(=O)c3cccs3)CC(=O)N2Cc2ccc(F)cc2)cc1 (stereo unspecified),3100 (inactive)
9,CC1CCCCC1NC(=O)CSc1nnc(-c2ccncc2)n1CCCN(C)C (stereo unspecified),4240 (inactive)
10,CCn1c(O)c(N=NC(=O)c2cccc(S(=O)(=O)N3CCCCC3)c2)c2ccccc21,2120 (inactive)
11,C[C@H](CO)N1C[C@H](C)[C@@H](CN(C)Cc2ccc(-c3ccccc3)cc2)Oc2ccc(NC(=O)Cn3cnnn3)cc2C1=O,3780 (inactive)
12,CC(C)C[C@@H](N)c1nnc(SCC(=O)c2ccc(Cl)cc2)o1,9640 (inactive)
13,CC1(C)CC(=O)C=C(NCCCN2CCCC2=O)C1,10600 (inactive)
14,CCCCc1cc(=O)oc2cc(C)cc(OCc3nn[nH]n3)c12,2630 (inactive)
15,Cc1ccc([C@@H]2CC(=O)[C@@H]3CN(S(=O)(=O)c4ccc(C)cc4)[C@H](c4ccccc4F)C[C@@H]3N2S(=O)(=O)c2ccc(Cl)cc2)cc1,5790 (inactive)
16,CCOC(=O)CN1CCC(c2ccccc2)CC1,2610 (inactive)
17,Clc1cccc(Cc2c(-c3cccc(Cl)c3)nc3ccc(Cl)cn23)c1,8680 (inactive)
18,O=C(c1c(F)cccc1F)N1CCN(S(=O)(=O)c2ccc3c(c2)OCCO3)CC1,4100 (inactive)
19,CCOC(=O)c1nnn(-c2nonc2OC)c1-c1ccccc1,20500 (active)
20,O=C(CSc1nc2ccccc2o1)N1c2ccccc2Sc2ccc(Cl)cc21,22300 (active)
21,CC1=C(C(=O)N(C)C)CC(CC(=O)NCCN2CCOCC2)C(=O)N1Cc1ccccc1 (stereo unspecified),3750 (inactive)
22,O=C1c2ccccc2C(=O)N1CCCc1nc(-c2ccccc2)no1,21200 (active)
23,Cc1ccc(S(=O)(=O)N2CCCC(C(=O)N3CCN(C)CC3)C2)cc1 (stereo unspecified),5490 (inactive)

row,Structure (SMILES),fluorescence intensity
1,CN(C)CCNC(=O)c1ccc(-c2cn3c(-c4ccc(Oc5ccccc5)cc4)cnc3cn2)cc1,4030 (inactive)
2,O=C(Nc1ccccc1N1CCN(C(=O)c2ccccc2)CC1)c1ccco1,3700 (inactive)
3,C=CCNC(=O)CC12CC3CC(C1)CC(CC(=O)NCC=C)(C3)C2,4730 (inactive)
4,CCc1cccc2c(=O)c(C(=O)NCCCOC)c[nH]c12,4150 (inactive)
5,C=CCn1c(SCC(=O)NC(=O)Cc2ccccc2)nc2ccccc2c1=O,8750 (inactive)
6,CCOc1ccccc1N=C1NC(=O)CS1,23300 (active)
7,O=C(Nc1ccc(Cl)cn1)c1ccccc1-c1ccccc1,3610 (inactive)
8,CC1(C)OC(=O)C2=C(C[C@@H](C3CC3)O[C@H]2c2ccc(Cl)cc2)O1,5960 (inactive)
9,CCC(C)N(C)C1CCN(C(=S)Nc2ccc(OC)cc2)CC1 (stereo unspecified),4340 (inactive)
10,O=C(NCCC(=O)N1O[C@@H]2C=C[C@H]1C2)OCC1c2ccccc2-c2ccccc21,3360 (inactive)
11,CCCCn1c(O)c(C(CC)=NCc2ccco2)c(=O)[nH]c1=O,22200 (active)
12,C[C@H]1COc2cc(N3CCSCC3)ccc2S(=O)(=O)N1,5560 (inactive)
13,CCCCc1nc2ccc(F)cc2cc1C,6420 (inactive)
14,COC(=O)[C@@]1(Cc2ccc(F)cc2)[C@H]2c3cc(C(=O)N(C)C)n(CCc4c[nH]c5ccc(OC)cc45)c3C[C@H]2CN1C(=O)c1ccccc1,6230 (inactive)
15,COc1ccccc1CNC(=O)C1CCN(c2nc3ccccc3o2)CC1,21300 (active)
16,O=C(CC[C@H]1O[C@@H](n2ccc(=O)[nH]c2=O)[C@H](O)[C@@H]1O)N[C@H](Cc1ccccc1)C(=O)NCCCN1CCCC1=O,4310 (inactive)
17,O=C(NCc1cccnc1)c1cc(C2CCCN(C(=O)CCCc3ccccc3)C2)on1 (stereo unspecified),3480 (inactive)
18,Cc1ccc(C(=O)N2CCCc3ccccc32)c(Cl)c1,3770 (inactive)
19,CCn1c(SCC(=O)NCC2CCCO2)nc2ccccc21 (stereo unspecified),4090 (inactive)
20,CC1(C(=O)NS(=O)(=O)c2cccs2)CCN1C(=O)Cc1ccc(-c2ccccc2)cc1 (stereo unspecified),3400 (inactive)
21,Cc1ccc(S(=O)(=O)NCCC(c2ccccc2)c2ccccc2)cc1C(=O)O,3790 (inactive)
22,CCCCn1nc(C(=O)Nc2cccc(C(=O)NC3CC3)c2)c2ccccc2c1=O,3390 (inactive)
23,Cc1ccc(NC(=O)CSc2nnc(-c3cnccn3)n2Cc2ccco2)cc1C,3350 (inactive)

row,Structure (SMILES),fluorescence intensity
1,COc1ccc(N(CC(=O)N2CCCCCC2)S(=O)(=O)c2ccccc2)cc1,5240 (inactive)
2,COc1cc(/C=N/N2CCN(c3ccccc3)CC2)ccc1OC(C)=O,4030 (inactive)
3,N#CC1=C(N)Oc2cc(O)ccc2C1C1CCCCC1 (stereo unspecified),4810 (inactive)
4,CSc1ncccc1C(=O)Nc1cccc(S(=O)(=O)N2CCOCC2)c1,4320 (inactive)
5,O=C(O)CSc1c2c(nc3cc(C(=O)Nc4cccc(C(F)(F)F)c4)ccc13)CCCC2,5110 (inactive)
6,CCCC(C)C(=O)NCc1ccncc1 (stereo unspecified),2180 (inactive)
7,OCCNCCCCOc1ccccc1F,23000 (active)
8,CNc1cc(-c2c(OC)cccc2OC)ncn1,3890 (inactive)
9,CCCC(=O)N1CCC1(C)C(=O)NS(=O)(=O)c1ccc(Cl)cc1 (stereo unspecified),2920 (inactive)
10,COc1ccc(/C=C/C(=O)c2c(O)cc(OC)cc2OC)cc1,5700 (inactive)
11,CC(C)(O)C#Cc1ncc(C(F)(F)F)cc1Cl,4380 (inactive)
12,Cn1c(SCC(=O)Nc2nccs2)nnc1-c1cccnc1,4450 (inactive)
13,O=C1CCCC2=C1C(c1cccs1)CC(=O)N2c1ccc(F)cc1 (stereo unspecified),3220 (inactive)
14,O=C(CCc1ccc(S(=O)(=O)N2CCOCC2)cc1)NN=C1CCCCCCC1,2120 (inactive)
15,CCN(CC)CCCC(C)n1c2nc(=O)[nH]c(=O)c-2nc2cc(Cl)ccc21 (stereo unspecified),3960 (inactive)
16,CCNC(=S)Nc1ccc2c(c1)c(=O)n(C)n2Cc1ccc(Cl)cc1,3690 (inactive)
17,C=CCn1c(COc2ccccc2F)nnc1SCC(=O)N1CC(=O)Nc2ccccc21,19900 (active)
18,CC(C)OCCCNc1nc2c(c(=O)n(Cc3ccccc3F)c(=O)n2C)n1C,23400 (active)
19,COc1ccc(-c2noc(CSc3ccc(C)cc3)n2)cc1,24000 (active)
20,CCOC(=O)N1CCN(C(=O)c2cnc3n(c2=O)CCS3)CC1,2800 (inactive)
21,COc1ccc(CN2CN(C3CCCC3)CSC2=S)cc1,3230 (inactive)
22,Cc1cccc2cc(CN(Cc3nnnn3Cc3ccccc3)C3CCCC3)c(=O)[nH]c12,7870 (inactive)
